# This is a sample that favours compounds with a hit; in the whole collection about 6% have one here.
# Tau FP inhib – inhibitors of human tau fibril formation | Potency, µM (highest dose often 57.7 µM), for inactives: at the top dose activity, negative = inhibition, most hits filed as inhibitors | hit rate 0.39% among 280,000 | K18 P301L tau heparin fibrillization, Alexa594 FP, 6 h | AID 1468; also: nearly all actives have a fitted effect of over 55% in size
# Target sequence (P10636 561-689 P618L limits assumed): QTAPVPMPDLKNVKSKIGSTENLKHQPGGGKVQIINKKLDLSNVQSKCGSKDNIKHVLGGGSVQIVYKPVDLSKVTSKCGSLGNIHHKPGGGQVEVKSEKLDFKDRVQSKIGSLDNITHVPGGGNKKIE
#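 Steps: dispense K18 P301L tau (15 uM plus 0.24 uM Alexa 594 tracer, final) in pH 7 sodium acetate; add compound; add heparin (20 uM final); incubate 6 hr, 37 C; add ThT (30 uM final); after 1 hr ambient, read FP.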
# VDR inhibitor – inhibitors of human vitamin D receptor. P11473. AID 504847. VDR-SRC2-3 peptide fluorescence polarization, 2 h. hit rate 0.93% among 400,000. Potency, µM, for the others: max response, negative = inhibition, usual class: inhibitors
#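 Fluorescence polarization assay measuring small-molecule disruption of VDR binding to the coregulator peptide SRC2-3. Compounds were pin-transferred (23 nl) into the reagent mix and incubated 2 h at room temperature before reading.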
# Tau fluor cs – counter-screen for tau fibril formation inhibitors. tau K18 P301L Alexa594 fluorescence, heparin fibrillization. Potency, µM (top dose mostly 57.7 µM), without a hit: at the highest dose activity change, negative = decrease. hit rate 0.93% among 280,000. AID 1463; also: nearly all actives have a fitted effect of over 55% in size
#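 Human tau K18 P301L (15 uM unlabeled, 0.24 uM Alexa 594-labeled) in 100 mM sodium acetate pH 7 with 20 uM heparin, 6 hr at 37 C. ThT 30 uM added, 1 hr ambient; Alexa 594 FP and total fluorescence read at 555/632 nm.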
# PLK1 PBD inh – blocks phosphopeptide binding to human PLK1 polo-box domain; Plk1 PBD binding of FITC phosphopeptide, fluorescence polarization; Potency, µM, for inactives: max response, negative = inhibition, hits mostly inhibitors; hit rate 2.8% among 360,000; AID 720504; also: series mostly up to about 57 µM; nearly all actives have a fitted effect of over 65% in size
# Target sequence (P53350 whole entry, looked up, the tested form may be a part): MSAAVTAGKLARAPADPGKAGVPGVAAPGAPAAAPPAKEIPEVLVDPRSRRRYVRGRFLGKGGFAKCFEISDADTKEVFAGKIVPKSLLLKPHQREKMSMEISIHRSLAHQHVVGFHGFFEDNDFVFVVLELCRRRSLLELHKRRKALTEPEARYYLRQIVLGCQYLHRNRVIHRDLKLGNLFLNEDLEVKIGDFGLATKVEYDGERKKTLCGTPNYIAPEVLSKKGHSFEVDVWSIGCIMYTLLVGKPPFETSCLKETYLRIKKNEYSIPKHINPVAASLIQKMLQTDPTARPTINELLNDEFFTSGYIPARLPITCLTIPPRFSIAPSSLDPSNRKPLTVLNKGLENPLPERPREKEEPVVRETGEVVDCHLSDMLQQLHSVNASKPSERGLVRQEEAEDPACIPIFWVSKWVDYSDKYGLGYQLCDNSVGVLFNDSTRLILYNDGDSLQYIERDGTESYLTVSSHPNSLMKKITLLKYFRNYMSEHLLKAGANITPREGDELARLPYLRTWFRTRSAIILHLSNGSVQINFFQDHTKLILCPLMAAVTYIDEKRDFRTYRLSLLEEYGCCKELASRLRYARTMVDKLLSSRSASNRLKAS
# Sfp PPTase inh – blocks B. subtilis Sfp PPTase activity | Q9F4F7 | Biochemical Sfp PPTase activity, qHTS | Potency, µM, for the others: largest response in the series, negative = inhibition, hits mostly inhibitors | hit rate 3.5% among 310,000 | AID 1490;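 also: the enzyme is Sfp with the accession as filed and its product quenches rhodamine fluorescence; 0% = enzyme reaction without inhibitor and -100% = no enzyme wells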
#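 Sfp 15 nM + cpd, 15 min RT; start w/ rhodamine-CoA 5 uM, BHQ-2-YbbR 12.5 uM (final); 50 mM Hepes pH 7.6, 10 mM MgCl2, 0.01% NP-40, 0.01% BSA; read 525/598 nm at 0 and 30 min.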
# Tau fibril ThT – blocks human tau fibril formation measured by thioflavin T. recombinant tau K18 P301L, heparin-induced fibrillization, ThT fluorescence. AID 1460. Potency, µM (series often up to 57.4 µM), for the others: at the top dose activity, negative = inhibition, hits mostly inhibitors. hit rate 2.1% among 270,000. P10636; also: nearly all actives have a fitted effect of over 55% in size
#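 ThT emission at 510 nm, taken 1 hr after adding 30 uM dye, quantifies aggregates formed when 20 uM heparin acts on human tau K18 P301L for 6 hr at 37 C.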
# TbPYK confirm – confirmation of Trypanosoma brucei pyruvate kinase inhibitors | AID 720569 | Potency, µM (top dose mostly 76.9 µM), for inactives: at the top dose activity change, negative = inhibition, hits mostly inhibitors | shares compounds with PLK1 PBD inh | recombinant TbPYK, Kinase-Glo ATP luminescence | hit rate 67% among 890; also: nearly all actives have a fitted effect of over 70% in size
# TbPYK orthogonal – TbPYK inhibition, orthogonal confirmation | shares compounds with PLK1 PBD inh | hit rate 62% among 890 | AID 720584 | recombinant TbPYK, ADP-Glo luminescence, 60 min | Potency, µM (top dose mostly 76.9 µM), for inactives: at the highest dose activity change, negative = inhibition, hits mostly inhibitors; also: nearly all actives have a fitted effect of over 75% in size
# Starred values were filed as active, the others as inactive; ? = inconclusive; . = no result shown. Calls follow the shape of the dose curve; as a rule, active = well fitted curve in the direction sought with a large enough effect; inconclusive = small, poorly fitted or top-dose-only effect, or another doubt; inactive = no such curve, though single readings can be large; an effect the other way counts as inactive or inconclusive. Unless noted, % is scaled to controls: 0 for no effect and ±100 for the full control effect; potency is read from the fitted curve at half-maximal effect.
SMILES,Tau FP inhib,VDR inhibitor,Tau fluor cs,PLK1 PBD inh,Sfp PPTase inh,Tau fibril ThT,TbPYK confirm,TbPYK orthogonal
CC(=O)Nc1ccc2c(c1)Cc1cc(N3C(=O)C=CC3=O)ccc1-2,.,28.2µM*,.,2.99µM*,.,.,8.91µM*,6.31µM*
COC(=O)c1ccc(CCc2cc(O)c(Br)cc2O)cc1,.,-6.1%,.,?,.,.,31.6µM*,35.5µM*
Cc1ccccc1Cn1c(=O)n(CCCCC(=O)NCc2ccccc2Cl)c(=O)c2ccccc21,-7.7%,-5.6%,-3.6%,.,.,5.6%,.,.
C[C@@H]1CCCCO[C@H](CN(C)C(=O)C2CCCCC2)[C@@H](C)CN([C@H](C)CO)C(=O)c2cc(N(C)C)ccc2O1,.,.,.,?,.,.,28.2µM*,?
CC1(C)Cc2c(C#N)c(N3CCN(C(=O)c4ccccc4Cl)CC3)nc(-c3ccco3)c2CS1,-11.7%,-18.7%,-10.3%,?,-99.5%,?,.,.
COc1ccc(CNC(=O)CN2C(=O)CSc3ccc(S(=O)(=O)N4CCCC4)cc32)cc1,-4.4%,17.7%,-12.6%,.,.,0.0%,.,.
C=CCOc1ccc(/C=C2/C(=O)ON=C2C)cc1OC,.,-14.2%,.,2.38µM*,44.7µM*,.,12.6µM*,?
O=C(O)C1CCc2sc3[nH]c(=S)n(-c4ccccc4)c(=O)c3c21 (stereo not given),-3.0%,-15.9%,-18.6%,?,25.1µM*,?,2µM*,3.16µM*
COc1ccc(-c2cc(C(=O)NCCc3ccc(OC)c(OC)c3)c3ccccc3n2)cc1,9.2%,2.5%,?,.,.,?,.,.
CCOC(=O)CNC(=O)CSc1nnc(-c2ccco2)n1Cc1ccco1,-2.5%,5.7%,-18.0%,-4.8%,-8.0%,?,3.55µM*,14.1µM*
C=CCN1CCN(C(c2ccccc2)c2nnnn2CCC(C)C)CC1 (stereo not given),1.4%,?,5.0%,2.67µM*,1.1%,2.9%,3.5%,-4.0%
COc1cc(/C=N/NC(=O)c2cccc3ccccc23)cc(OC)c1O,.,-11.6%,.,-7.5%,-11.2%,.,.,.
Cc1ccc(-c2nc3ccccc3n2C)o1,2.6%,-18.7%,-3.1%,-10.7%,35.5µM*,?,?,-7.0%
COc1ccc(CN(C)C(=O)Cn2ccsc2=N)cc1OC,.,8.2%,.,?,14.2%,.,.,.
CC1=C(C#N)C(=O)NC(=O)/C1=C/c1ccc(-c2ccc(S(N)(=O)=O)cc2)o1,-18.1%,25.1µM*,?,9.47µM*,79.4µM*,15.8µM*,-16.8%,-22.2%
COc1ccc(C(=O)Nc2ccc(N3CCCC3)cc2)cc1OC,.,9.8%,.,3.9%,-8.0%,.,?,-24.7%
CC1(C)Cc2c(C#N)c(NCCc3ccccc3)nc(-c3ccco3)c2CO1,-3.8%,?,2.3%,?,50.1µM*,?,?,12.6µM*
COCCNC(=O)C1CCCN(Cc2ccccc2F)CC1 (stereo not given),.,.,.,-9.2%,.,.,.,.
CCCCCCCN1C(Nc2ccccc2)=NC[C@@H]1C,.,-0.4%,.,-10.3%,.,.,.,.
CCCS(=O)(=O)c1cscc1NC(=O)c1c(-c2c(F)cccc2Cl)noc1C,-1.8%,-4.0%,-23.1%,3.8%,0.3%,-7.5%,12.6µM*,14.1µM*
O=C(N/N=C/c1ccc([N+](=O)[O-])cc1)c1cccc2cc[nH]c12,5.9%,-5.2%,-17.8%,-5.8%,21.0%,?,.,.
Cc1nc(-c2ccc(C(=O)N3CCCC3)cc2)cs1,-1.1%,-1.4%,-5.7%,-9.0%,17.3%,-10.9%,?,10.2%
COC(=O)C1=C(C(=O)OC)C(C(=O)OC)C(C(=O)OC)C(C(=O)OC)(C(=O)OC)C(C(=O)OC)=C1C(=O)OC (stereo not given),.,39.8µM*,.,10.6µM*,.,.,28.2µM*,35.5µM*
O=[N+]([O-])c1cc(-c2ccc(C(=S)N3CCOCC3)o2)ccc1Cl,?,10µM*,?,2.67µM*,-94.6%,14.1µM*,15.8µM*,15.8µM*
O=C(Nc1ccc(Nc2ccccc2)cc1)c1ccc(Cl)c([N+](=O)[O-])c1,.,6.5%,.,-1.2%,3.1%,.,.,.
SMILES,Tau FP inhib,VDR inhibitor,Tau fluor cs,PLK1 PBD inh,Sfp PPTase inh,Tau fibril ThT,TbPYK confirm,TbPYK orthogonal
Cc1cccc(C(=O)n2nc(-c3ccco3)nc2NCc2ccccc2)c1,-2.7%,13.9%,-11.7%,.,.,-7.3%,.,.
CN(C)c1nc2c(Br)c(Br)c(Br)c(Br)c2[nH]1,7.4%,3.5%,?,.,.,-8.8%,.,.
CCCCc1ccc(NC(=S)N2CCCC2)cc1,.,1.0%,.,2.7%,9.6%,.,.,.
COc1ccc(C2CC(c3c(-c4ccccc4)c4cc(Cl)ccc4[nH]c3=O)=NN2S(C)(=O)=O)cc1 (stereo not given),?,-0.4%,-19.8%,-2.4%,3.3%,-5.0%,.,.
Clc1ccc(C2Nc3cccc4cccc(c34)N2)cc1,.,-8.3%,.,?,?,.,.,.
CCOC(=O)CCCCCC(=O)Nc1ccc2c(c1)C(=O)N([C@@H](C)CO)C[C@@H](C)[C@H](CN(C)S(=O)(=O)c1cccs1)OCCCC[C@H](C)O2,.,.,.,-7.8%,.,.,.,.
Cc1nonc1C(=O)N/N=C/c1ccc(O)c(O)c1,4.0%,-10.5%,8.3%,0.4%,-5.8%,5.0%,?,4.3%
O=C1C=CC(=O)N1c1ccc2ccccc2c1,.,79.4µM*,.,8.44µM*,.,.,25.1µM*,?
C#CC(C)(CC)NC(=O)Cn1nnc(-c2ccc(OCc3ccccc3F)cc2)n1 (stereo not given),-11.7%,-8.1%,-12.8%,.,.,7.2%,.,.
CCS(=O)(=O)N1Cc2ccccc2CC1C(=O)NCc1cccc(OC)c1 (stereo not given),.,-3.3%,.,-1.8%,-3.2%,.,.,.
O=C(NC(=S)NNC(=O)c1ccccc1[N+](=O)[O-])c1ccc(Br)cc1,.,-22.2%,.,?,79.4µM*,.,?,?
C/C=C\C(=O)Nc1cccc(C2=NOC3(C2)C[C@@H](C(N)=O)N(C(=O)C2(C)CC2)C3)c1 (stereo not given in full),0.0%,-3.8%,7.0%,2.1%,12.5%,-0.8%,.,.
COC(=O)c1sccc1NC(=O)Nc1ccc(F)cc1,.,39.6%,.,4.1%,6.3%,.,?,-4.2%
Cc1noc(C)c1S(=O)(=O)NCc1ccc(CN(C)C)cc1,.,-8.6%,.,4.9%,.,.,.,.
Cc1ccc(CN2CCN(/N=C/c3ccc(O)c(O)c3)CC2)cc1,.,-18.9%,.,?,-74.0%,.,14.1µM*,15.8µM*

# Source: PubChem BioAssay
